Rv3671c inh: inhibitors of M. tuberculosis serine protease Rv3671c. 0.048% of 320,000 active. inhibition, % at 5.96 µM; in the data active = inhibition above about 38%;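 note: extracellular domain of Rv3671c used as enzyme; 0% = enzyme with DMSO and 100% = no enzyme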
RecA intein inh: inhibitors of M. tuberculosis RecA intein splicing; 0.75% of 290,000 active; cell-free RecA intein splicing, fluorescence; inhibition, % (no concentration beside the values); in the data active = inhibition above about 30%;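 note: 0% = vehicle wells and 100% = reference inhibitor control wells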
FadD28 binding: blocks FadD28 binding to the bisubstrate probe. fluorescence polarization. inhibition, % at 12.5 µM. 0.22% of 360,000 active. AID 588549; in the data active = inhibition above about 8.5%, passing the limit was not always enough
Mtb UGM inh: Mtb UDP-galactopyranose mutase inhibition; purified UGM, fluorescence polarization probe displacement; P9WIQ1; 0.06% of 320,000 active; AID 504406; inhibition, % at 10 µM; in the data active = inhibition above about 10%, passing the limit was not always enough
TcdB inh: TcdB glycohydrolase inhibition. P18177. TcdB glycohydrolase enzymatic assay, plate reader. inhibition, % at 9.99 µM. 0.24% of 350,000 active; in the data active = inhibition above about 10%
BioA inh: BioA (M. tuberculosis) enzyme inhibition. inhibition, % at 9.99 µM. 0.096% of 360,000 active. purified M. tuberculosis BioA enzyme, plate reader; in the data active = inhibition above about 40%
GFP chromophore: counter-screen GFP chromophore formation inhibition. 83% of 2,100 active. EC50, µM. AID 434968. cell-free GFP chromophore formation, fluorescence. shares compounds with RecA intein inh; call rule not given here
The depositor's hits bear a star; nt = no result given. Rows were chosen to be rich in hits. Some 0.97% of all compounds tested hit in one or more screens of this group.

SMILES	Rv3671c inh	RecA intein inh	FadD28 binding	Mtb UGM inh	TcdB inh	BioA inh	GFP chromophore
Cc1cccnc1Sc1c([N+](=O)[O-])ncn1C	6	nt	-2	-1	nt	-3	nt
CCOC(=O)Cc1cc(-c2ccccc2)nc2ccc3ccccc3c12	-9	1	0	-1	nt	0	nt
c1coc(-c2nnc(-c3ccco3)nn2)c1	-23	58*	4	0	-1	-2	9.1*
CC1(C)Cc2ccccc2C2=NNC(=O)C2=N1	-14	94*	-2	-1	1	0	1.1*
COc1cccc(/C=C(/C#N)c2ccc(F)cc2)c1OCc1cccc(C(=O)O)c1	-10	0	-4	1	nt	2	nt
CCOc1cc(/C=N\NC(=O)OC(C)(C)C)ccc1OC(=O)c1ccco1	7	31*	-1	1	1	nt	>38
Oc1[nH]c(=S)sc1C=C1N=c2ccccc2=N1	-5	57*	1	3	0	0	>38
COc1ccc(OC)c(C2C(C#N)=C(N)Oc3c2c(C)nn3-c2cccc(Cl)c2)c1 (stereo unspecified)	-27	37*	-1	2	nt	nt	38*
Cn1c(SCC(=O)NCC2CCCO2)ncc(C(=O)Nc2ccc(F)cc2)c1=O (stereo unspecified)	1	39*	0	2	0	1	0.89*
CCCC(=O)N1CCC2(CC1)CN(C(=O)C1CC1)[C@H](CO)c1[nH]c3cc(OC)ccc3c12	nt	nt	nt	nt	1	nt	nt
CC(=O)N(C)C[C@@H]1[C@@H](c2ccc(C3=CCCCC3)cc2)[C@@H](CO)N1CC1CC1	nt	nt	nt	nt	1	3	nt
N#C/C(=C/c1cccn1-c1cccc(C(=O)O)c1)c1ccc(F)cc1	nt	45*	-6	nt	-2	nt	>38
CNC(=O)C[C@H]1CC[C@H]2[C@H](COc3ccc(NC(=O)c4ccc(C(F)(F)F)cc4)cc3C(=O)N2C)O1	nt	nt	nt	nt	nt	1	nt
Nc1cccc2c(O)cccc12	0	56*	2	-2	1	nt	37*
CN1c2ccccc2C(C)(C)C12C=Nc1c(ccc3ccccc13)O2 (stereo unspecified)	-68	79*	2	-1	nt	nt	25*
CCOc1ccccc1NC1=C(Cl)C(=O)N(c2ccc(OC)cc2)C1=O	0	-2	0	-4	nt	nt	nt
O=C(NCCc1ccccc1)C(c1cccs1)N(C(=O)CCl)c1ccc(Cl)cc1 (stereo unspecified)	-6	74*	-1	0	0	nt	0.51*
C/C(CC(=O)Nc1cc(C)ccn1)=N\NC(=O)c1cccc(F)c1	-5	43*	0	0	-1	3	33*
O=C(C[C@H]1C=C[C@H](NC(=O)c2ccncc2)[C@@H](CO)O1)Nc1ccccc1	nt	nt	nt	nt	0	nt	nt
O=C(CCl)N(Cc1cc(=O)[nH]c2ccccc12)c1ccccc1	1	69*	-2	0	0	nt	11*
Cc1cccc(CS(=O)(=O)c2ncc(Cl)c(C(=O)NCc3ccc4c(c3)OCO4)n2)c1	-1	51*	-3	1	1	0	11*
COCC(=O)Nc1ccc2c(c1)OC[C@H](C)N(CCc1ccccc1)C[C@@H](C)[C@@H](OC)CN(C)C2=O	nt	nt	nt	nt	1	1	nt
N#Cc1ccc(-n2c(-c3ccccc3)nnc2-c2ccccc2)cc1C#N	-5	50*	-3	-2	nt	2	17*
CCOC(=O)c1[nH]c2ccccc2c1NC(C)=O	-3	1	0	1	-1	2	nt
O=C(O)c1ccccc1NS(=O)(=O)c1ccc(NN=Cc2ccccc2F)c([N+](=O)[O-])c1	7	nt	5	2	1	4	nt
SMILES	Rv3671c inh	RecA intein inh	FadD28 binding	Mtb UGM inh	TcdB inh	BioA inh	GFP chromophore
Cc1ccc(C(=O)NCc2ccc3c(c2)OCO3)c(Cl)c1	nt	nt	0	nt	1	0	nt
COc1cc(/C=C2/C(=O)N(c3ccc(C)c(C)c3)N=C2C)cc([N+](=O)[O-])c1O	-3	42*	1	2	-1	-1	21*
O=C(CNc1ccccc1)N/N=C/c1ccc([N+](=O)[O-])o1	0	-6	-2	0	nt	-1	nt
CCC(CC)C(=O)NCc1ccc2c(c1)cc(C)n2C	-9	31*	1	1	nt	-1	>38
O=C(NC[C@H]1CC[C@H]2[C@H](CN2Cc2cccc(Cl)c2)O1)C1CCOCC1	nt	nt	nt	nt	0	nt	nt
CCCNC(=O)C[C@H]1C[C@H]2c3cc(NC(=O)Nc4ccccc4)ccc3O[C@H]2[C@@H](CO)O1	nt	nt	nt	nt	nt	-3	nt
C[C@@H]1CN([C@@H](C)CO)C(=O)Cc2cc(NS(C)(=O)=O)ccc2O[C@H]1CN(C)C(=O)Nc1ccc2c(c1)OCO2	nt	nt	nt	nt	0	-2	nt
Cc1nn(C)cc1NC(=O)C[C@@H]1CC[C@H]2[C@H](COc3ccc(NC(=O)NC(C)C)cc3C(=O)N2C)O1	nt	nt	nt	nt	-1	4	nt
COc1cccc(-c2cnc3c(c2)C(=O)N([C@@H](C)CO)C[C@H](C)[C@@H](CN(C)C(=O)CN(C)C)O3)c1	nt	nt	nt	nt	0	11	nt
O=C1c2ccccc2C(=O)c2c([N+](=O)[O-])ccc(O)c21	21	nt	-5	1	3	0	nt
O=C(CNC(=O)C1COc2ccccc2O1)N/N=C\c1ccccc1Cl (stereo unspecified)	-12	0	-1	4	0	5	>38
O=[N+]([O-])c1c(NCCCO)cc(Sc2ccc(Cl)cc2)c2nonc12	-10	20	-1	-2	1	0	nt
COC(=O)[C@@]12CCCCN1[C@H](c1ccc(-c3cccc(Cl)c3)c(OC)c1)[C@@H]1C(=O)N(C)C(=O)[C@@H]12	0	3	-4	-4	1	0	nt
C[C@H](CO)N1C[C@H](C)[C@H](CN(C)C(=O)C2CCCCC2)Oc2ncc(C#CC(C)(C)O)cc2C1=O	nt	nt	nt	nt	nt	-2	nt
CN(C)CCCNC(=O)C[C@H]1CC[C@H](NC(=O)Cc2cccnc2)[C@@H](CO)O1	nt	nt	nt	nt	0	-2	nt
COC(=O)COc1ccc(C(c2c(C)[nH][nH]c2=O)c2c(C)[nH][nH]c2=O)cc1	nt	98*	-1	-1	-1	-2	0.69*
O=C1c2ccccc2C(=O)c2c1ccc(O)c2O	nt	nt	4	nt	1	-2	nt
O=C(CCl)N(Cc1ccccc1)c1ccccc1	3	73*	-4	1	-1	nt	24*
O=C(N/N=C\c1ccc(-c2ccccc2[N+](=O)[O-])o1)C1COc2ccccc2O1 (stereo unspecified)	-75	33*	-4	1	nt	-2	39*
O=C(CN1C(=O)S/C(=C/C=C/c2ccccc2)C1=O)Nc1ccc(C(=O)O)cc1	-19	21	-5	0	-1	nt	nt
O=C(C[C@H]1CC[C@@H]2[C@H](COC[C@@H](O)CN2S(=O)(=O)c2ccccc2Cl)O1)NCc1ccccc1Cl	nt	nt	nt	nt	1	1	nt
O=S(=O)(/C(=C/c1ccc(C(F)(F)F)cc1)c1nc2ccccc2[nH]1)c1ccccc1	-76	64*	-1	1	nt	nt	10*

Source: PubChem BioAssay (several laboratories)
